From the supplement of paper PMC8540655
Unmarked numbers belong to inactive results.

System: Aedes aegypti larvae
Assay: larval motility relative to same well at 0 h (fraction); higher = more motile (less active compound), active = 0.4 or less
Conditions: 10 µM
Method in brief: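 With INVAPP, 200 frames at 100 ms intervals were captured at 0, 2 and 24 h from 96-well plates holding about 10 Aedes aegypti larvae per well (100 µL). The larvae were 18–24 h old, hatched at 25 °C in pond salt solution with yeast, and compounds were added at 10 µM with 1% v/v DMSO, with solvent and larvicide control wells on each plate. For relative motility, each well's score is divided by that well's baseline score, and the median over three independent larval batches is given.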

| Compound | larval motility (2 h) | larval motility (24 h) |
| --- | --- | --- |
| CCCCC(CC)CNC(=N)NC(=N)NCCCCCCNC(=N)NC(=N)NCC(CC)CCCC (configuration not stated) | 0.646 | 1.07 |
| Nc1nc(F)nc2c1ncn2[C@H]1O[C@@H](CO)[C@H](O)[C@@H]1O | 0.949 | 0.854 |
| CCCCCc1ccc(C(=O)NCCn2cc(CCCCCc3cnc(N)[nH]3)nn2)cc1 | 0.643 | 0.914 |
| CNC(=O)C1O[C@@H](n2cnc3c(NCc4cccc(I)c4)nc(Cl)nc32)[C@H](O)[C@@H]1O (some centres not stated) | 0.688 | 0.817 |
| C[C@H]1CC[C@@]2(O)C(C)(C)[C@@H]3CC[C@@]2(C)[C@H]1C3 | 0.756 | 0.757 |
| NC(=O)C(c1ccccc1)(c1ccccc1)[C@H]1CCCN(CCc2ccc3c(c2)CCO3)C1 | 0.612 | 0.78 |
| CCCCCCCCCN1C[C@@H](O)[C@H](O)[C@@H](O)[C@@H]1CO | 0.996 | 1.3 |
| CCc1cc(Cc2cnc(N)nc2N)cc2c1N(C)CCC2C (configuration not stated) | 0.948 | 0.898 |
| [N-]=[N+]=N[C@H]1C[C@H](n2ccc(=O)[nH]c2=O)O[C@@H]1CO | 1.11 | 0.881 |
| COc1cc(Cc2cc(N)nc(N)n2)cc(OC)c1OC | 0.774 | 1.44 |
| CN1CCN(Cc2ccc(-c3cnc4[nH]cc(-c5ccc6[nH]ccc6c5)c4c3)cc2)CC1 | 0.696 | 0.967 |
